The text below walks through data of PubChem BioAssay (Tox21).

Results filed as inconclusive are left out. Where a call stands in place of a potency, no number is given. Calls of active or inactive are those of the source. The call rests on the fitted dose curve.

The test in a line: qHTS assay to identify small molecule agonists of the progesterone receptor (PR) signaling pathway - cell viability counter screen (AID 1346799). Further: nearly all actives have a fitted effect of over 45% in size. Conditions: PR-UAS-bla HEK293T viability, CellTiter-Glo luminescence, 16 h; series mostly up to 92.4 µM; activity change, negative = cytotoxicity: at the top concentration. An excerpt: National Center for Advancing Translational Sciences [NCATS]
NIH Chemical Genomics Center [NCGC]
U.S. Environmental Protection Agency [EPA]
National Institutes of Environmental Health Sciences [NIEHS]
National Toxicology Program [NTP]
U.S. Food and Drug Administration [FDA]
Progesterone receptor (PR), a nuclear hormone receptor, plays an important role in development, metabolic homeostasis and reproduction. It is activated by the steroid hormone progesterone. Endocrine disrupting chemicals (EDCs) and their interactions with steroid hormone receptors like PR causes disruption of normal endocrine function. To identify the compounds that stimulate PR signaling, a PR-UAS-bla GripTite cell line i.e. PR-UAS-bla HEK293T (Invitrogen, Carlsbad, CA, USA) containing a beta-lactamase reporter gene under the control of an UAS response element was used to screen Tox21 10K compound library. The cytotoxicity of the Tox21 compound library against the PR-bla cell line was tested in parallel by measuring the cell viability using CellTiter-Glo assay in the same wells.
Tox21 Assay Protocol Summary:
PR-UAS-bla HEK293T cells were dispensed at 3,000 cells/5 uL of assay medium containing 2% charcoal stripped FBS per well into black wall/clear-bottom 1536-well plates using a Multidrop Combi (ThermoFisher Scientific, Waltham, MA) dispenser. After the assay plates were incubated at a 37C and 5% CO2 for 6 hr, 23 nL of compounds dissolved in DMSO, positive controls or DMSO only was transferred to the assay plate by a Pintool station (Kalypsys, San Diego, CA). The plates were incubated at 37C and 5% CO2 for 16 hr. Then 1 uL of LiveBLAzer B/G FRET substrate was added using a Flying Reagent Dispenser (FRD, Aurora Discovery, San Diego, CA), the plates were incubated at room temperature for 2 hours, and fluorescence intensity was measured by an Envision plate reader (PerkinElmer, Shelton, CT). For cell viability readout that measures cytotoxicity, 4 uL/well of CellTiter-Glo reagent was added into the assay plates using a FRD. After 30 min incubation at room temperature, the luminescence intensity in the plates was measured using a ViewLux (PerkinElmer) plate reader.
Turning to `CC(C)=CCC/C(C)=C/CO`, the Potency result is “inactive”.

For the molecule `CC(C)Cc1ccc(C(C)C(=O)O)cc1` (stereo not given), the Potency result is “inactive”. Regarding `C[C@]12CC[C@@H]3c4ccc(O)cc4CC[C@H]3[C@@H]1CCC2=O`, the Potency result was “inactive”.

In the case of `O=c1cc[nH]c(=O)[nH]1`, the Potency result is “inactive”.

Consider `CC(=O)/C=C/C1=C(C)CCCC1(C)C`, for which the Potency entry is “inactive”. Consider `Cc1cccc(C)c1O`, for which the “activity change, negative = cytotoxicity” value is -0.224% (inactive).

With `COCC(C)N` (stereo not given), the Potency result is “inactive”. The same measure, in the same setting: then `NC(=O)N1c2ccccc2C=Cc2ccccc21`, with “inactive”; and `CCN1CCCC1=O`, with “inactive”; and `O=C(O)CCCCC1CCSS1` (stereo not given), with “inactive”. `CO[C@H]1C=CO[C@@]2(C)Oc3c(C)c(O)c4c(O)c(c(/C=N/N5CCN(C)CC5)c(O)c4c3C2=O)NC(=O)/C(C)=C\C=C[C@H](C)[C@H](O)[C@@H](C)[C@@H](O)[C@@H](C)[C@H](OC(C)=O)[C@@H]1C`: the Potency entry is “inactive”. In the case of `NC(=O)NO`, the Potency entry is “inactive”. Turning to `COC1=CC(=O)C[C@@H](C)[C@]12Oc1c(Cl)c(OC)cc(OC)c1C2=O`, the “activity change, negative = cytotoxicity” value is 4.49% [at 42.5 µM] (inactive).

Consider `NCCNc1cccc2ccccc12`, for which the Potency result is “inactive”. Same read-out and setting: for `COC(=O)C1CCC(C(=O)OC)CC1` (stereo not given) the value was “inactive”; for `CC(O)COc1ccccc1` (stereo not given), “inactive”. Same read-out and setting: then `CCn1cc(C(=O)O)c(=O)c2ccc(C)nc21`, with “inactive”.

In the case of `CCCCNC(=O)NS(=O)(=O)c1ccc(N)cc1`, the “activity change, negative = cytotoxicity” value is -2.38% (inactive). Take `CCOC(=O)C(C)(C)Oc1ccc(Cl)cc1`: the Potency entry was “inactive”.

As to `COc1ccccc1O`, the Potency result was “inactive”.

Consider `CC(C)(C)NCC(O)c1ccc(O)c(CO)c1` (stereo not given), for which the Potency entry is “inactive”. Same read-out and setting: for `CC1(C)O[C@@H]2[C@@H](CO[C@@]3(COS(N)(=O)=O)OC(C)(C)O[C@@H]23)O1` the value was “inactive”; for `COc1cc(O)c(C(=O)c2ccccc2)cc1S(=O)(=O)O`, “inactive”. Same read-out and setting: then `CC(=O)OC/C=C(C)/C=C/C=C(C)/C=C/C1=C(C)CCCC1(C)C`, with “inactive”. In the case of `CCOCCO`, the “activity change, negative = cytotoxicity” value is 7.29% (inactive). Regarding `Cc1c(N(C)C)c(=O)n(-c2ccccc2)n1C`, the Potency result is “inactive”.

Turning to `CN(C)Cc1cc(CN(C)C)c(O)c(CN(C)C)c1`, the Potency result is “inactive”. On the same count and under the same terms, then `C=CCOC(=O)CC(C)C`, with “inactive”. In the case of `CCCCOCCOCCOC(C)=O`, the Potency result is “inactive”. Same read-out and setting: for `Cn1cnc2c1c(=O)[nH]c(=O)n2C` the value was “inactive”; for `O=C(O)CN(CC(=O)O)CC(=O)O`, “inactive”. Regarding `CC1=NN(c2ccccc2)C(=O)C1`, the “activity change, negative = cytotoxicity” value was -8.52% (inactive).

Regarding `CN/C(=C\[N+](=O)[O-])NCCSCc1ccc(CN(C)C)o1`, the Potency entry was “inactive”. Still for that read-out and setting: then `C=C(C)C(N)=O`, with “inactive”; and `COc1cc(C=O)ccc1O`, with “inactive”; and `Nc1cccc(N)c1`, with “inactive”. The same measure, in the same setting: for `NC(=O)c1ccc([N+](=O)[O-])cc1Cl` the value was “inactive”. `O=[N+]([O-])c1ccc(O)cc1`: the “activity change, negative = cytotoxicity” value was -21.6% (inactive). As to `CCCCCCCC(=O)OCC(O)CO` (stereo not given), the Potency result was “inactive”. In the case of `OCCCc1ccccc1`, the “activity change, negative = cytotoxicity” value is 7.5% [at 42.5 µM] (inactive).
